This is a sample that favours compounds with a hit; in the whole collection about 7.4% have one here.
Rab9 promoter act: Rab9 promoter activation | Huh7 Rab9 promoter-luciferase reporter, luminescence, 24 h | Potency, µM (top dose mostly 9.22 µM), for inactives: top-dose activation, negative = inhibition, hits mostly activators | 2.8% of 320,000 active; further: % of control where 0% means no effect; nearly all actives have a fitted effect of over 60% in size
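Using Huh7 cells stably transfected with Rab9 promoter–luciferase, compounds were incubated 24 h at 37 °C, 5% CO2; luciferase luminescence was read 10 min after reagent addition.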
NPC1 prom act: activates the NPC1 promoter; Huh7 NPC1 promoter luciferase reporter, 24 h; Potency, µM (top dose mostly 9.22 µM), for the others: at the highest dose activation, usual class: activators; 2.4% of 320,000 active; AID 485313; further: % of control where 0% means no effect; nearly all actives have a fitted effect of over 60% in size
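NPC1 promoter–luciferase Huh7 cells; 24 h compound; luminescence.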
SMN2 splice enh: SMN2 splice variant enhancement; HEK293 SMN2-luciferase splicing reporter, luminescence, 30-36 h; Potency, µM (top dose mostly 46.1 µM), without a hit: at the highest dose activity change, positive = activation, most hits filed as activators; 2.8% of 210,000 active; further: % of control where 0% means no effect; nearly all actives have a fitted effect of over 55% in size
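qHTS luciferase splicing reporter: luminescence rises when SMN2 exon 7 is included in transfected HEK293 cells. Compound exposure lasted 30-36 h at 37C, with 4.5 mM final sodium butyrate as control, followed by a ONE-Glo read.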
FLuc counter: firefly luciferase modulation, counter-screen for miR-21 project; purified FLuc, Km substrates, luminescence inhibition; 6.9% of 360,000 active; P08659; Potency, µM (titrated, usually from 57.5 µM), for inactives: at the top dose activity change, negative = inhibition, most hits filed as inhibitors;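 further: plate controls were vehicle for no effect and reference inhibitor for full effect; nearly all actives have a fitted effect of over 55% in size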
Target sequence (P08659 whole entry, looked up): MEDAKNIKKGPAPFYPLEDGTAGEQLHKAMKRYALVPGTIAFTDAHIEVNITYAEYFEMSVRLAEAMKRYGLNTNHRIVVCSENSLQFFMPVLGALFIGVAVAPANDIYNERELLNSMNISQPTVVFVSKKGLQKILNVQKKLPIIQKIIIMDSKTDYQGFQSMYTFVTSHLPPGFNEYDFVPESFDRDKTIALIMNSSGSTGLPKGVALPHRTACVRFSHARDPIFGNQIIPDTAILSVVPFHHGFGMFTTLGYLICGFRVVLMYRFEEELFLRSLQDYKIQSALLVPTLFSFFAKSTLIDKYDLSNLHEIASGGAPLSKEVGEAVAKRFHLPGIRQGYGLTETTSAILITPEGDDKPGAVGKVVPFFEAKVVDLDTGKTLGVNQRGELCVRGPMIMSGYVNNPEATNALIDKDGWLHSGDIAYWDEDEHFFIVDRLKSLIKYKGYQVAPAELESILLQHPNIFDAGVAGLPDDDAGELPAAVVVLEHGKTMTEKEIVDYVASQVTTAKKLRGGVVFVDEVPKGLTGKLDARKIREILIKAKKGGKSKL
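Purified P. pyralis luciferase (10nM final) with 10uM D-luciferin and 10uM ATP (Km levels) in 50mM Tris acetate pH 7.5, 10mM Mg acetate, 0.01% Tween-20, 0.05% BSA; qHTS 6-point titration, ~60 µM downward; luminescence read.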
Luc counter: counter-screen: inhibitors of Kinase-Glo firefly luciferase | AID 1379 | 0.28% of 200,000 active | Kinase-Glo luciferase, ATP luminescence, 8 min | Potency, µM (highest dose often 38.3 µM), without a hit: top-dose activity change, negative = inhibition, usual class: inhibitors; further: on the % scale 0 is the no-effect control and ±100 the full control effect; nearly all actives have a fitted effect of over 60% in size
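Recombinant Kinase-Glo luciferase, 10 uM ATP (linear range), luciferin; imidazole pH 7.2 / KCl / MgCl2 / Tween / BSA buffer; 8 min RT; luminescence.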
ELG1 genotox: induces genotoxicity in HEK293T cells with luciferase-tagged ELG1. HEK293T ELG1-luciferase reporter, luminescence, 16 h. Potency, µM (series often up to 46 µM), for inactives: at the highest dose activity change, positive = activation, usual class: activators. 1.3% of 330,000 active. AID 504466; further: % of control where 0% means no effect; nearly all actives have a fitted effect of over 60% in size
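HEK293T cells expressing luciferase-tagged ELG1 were exposed to compound or DMSO vehicle for 16 hr at 37 °C and 5% CO2. Luciferase activity was then measured with ONE-Glo after 30 min at room temperature.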
The depositor's hits bear a star; ? = inconclusive; . = not tested or not shown. The call rests on the fitted dose curve; in most records, active means well fitted curve in the direction sought with a large enough effect; inconclusive means small, poorly fitted or top-dose-only effect, or another doubt; inactive means no such curve, though single readings can be large; an effect the other way counts as inactive or inconclusive. Potency means the concentration at half of the fitted maximal effect.

SMILES | Rab9 promoter act | NPC1 prom act | SMN2 splice enh | FLuc counter | Luc counter | ELG1 genotox
O=C(NNc1c2ccccc2nc2ccccc12)c1ccccc1Cl | -5% | -1% | . | 2% | . | 4%
Clc1ccc(/C=N/NC2=Nc3cccc4cccc2c34)cc1 | 0.63µM* | 0.63µM* | 11µM* | 1.7µM* | 0% | ?
C=CCc1ccc(OCc2ccc(C(=O)O)o2)c(OC)c1 | ? | ? | . | 4.8µM* | . | ?
Cc1ccc2oc(-c3ccccc3)nc2c1 | 3.2µM* | 1.1µM* | ? | 0.6µM* | ? | ?
CCc1ccc2nc(N3CCN(C(=O)C4CC4)CC3)sc2c1 | . | . | . | 15µM* | . | .
COc1ccc(O)c(CN2CCC(n3nccc3NC(=O)c3ccccc3Cl)CC2)c1 | 0% | 1% | . | 3% | . | -11%
CC(C)CN1CCCC2(CCN(C(=O)c3cccc(F)c3)CC2)C1 | . | . | -10% | . | -1% | .
CCOc1ccc2nc(N3CCC(C(=O)N4CCN(C5CCCCC5)CC4)CC3)sc2c1 | 2% | 11% | -16% | -19% | -1% | 4%
COc1ccc(/C=N/NC(=O)c2ccc(Br)cc2)c(OC)c1 | -2% | -3% | 29% | 15µM* | 5% | 7%
O=C(N/N=C/C=C/c1ccccc1[N+](=O)[O-])c1cccs1 | 19% | 7% | 9% | ? | -1% | 3%
COc1cc(SC)ccc1C(=O)Nc1ccc(Cl)cn1 | 0.89µM* | 0.89µM* | . | 0.076µM* | -23% | ?
CN(C)CCCN(C(=O)c1ccc(C(=O)c2ccccc2)cc1)c1nc2cc3c(cc2s1)OCCO3 | 6% | 2% | . | -1% | . | -2%
CCOC(=O)/C(C#N)=C/c1cc(C)n(-c2ccccc2)c1C | 0.56µM* | 3.2µM* | -73% | 0.54µM* | -6% | 0.65µM*
CCOCc1nnc(NC(=O)c2cccs2)s1 | -1% | 0% | 14% | -13% | 2% | 1%
Cc1cccc(C(=O)Nc2cccc(OCc3cc(=O)n4ccccc4n3)c2)c1 | . | . | . | 4% | . | .
CC(=O)Nc1ccc2c(c1)ncn2-c1ccc(C)cc1 | 1.8µM* | 1.1µM* | 8.9µM* | 5.4µM* | -3% | 9.2µM*
O=C(NNc1nc2c(F)cccc2s1)C1=COCCO1 | 3% | 0% | 3% | 1% | 0% | 1%
O=C(Oc1ccc(-c2nccc(-c3ccccn3)n2)cc1)c1cccc(C(F)(F)F)c1 | 9% | 30% | ? | 1% | -1% | ?
COc1ccc(NC(=O)c2noc3c2CCC3)cc1 | 0.5µM* | 1.4µM* | 10µM* | 2.7µM* | ? | ?
Nc1nc(CCl)nc(Nc2ccc3ccccc3c2)n1 | -54% | -37% | . | 3µM* | . | 28%
CC1CCN(c2nc(-c3ccc(C(C)(C)C)cc3)nc3ccccc23)CC1 | . | . | -1% | 5.4µM* | . | .
C=CCN1C(=O)c2ccc(C(=O)N3CCN(c4ccccc4OC)CC3)cc2C1=O | -4% | -1% | . | 7% | . | -1%
CCc1ccc(C(=O)COC(=O)c2cc([N+](=O)[O-])ccc2N2CCOCC2)cc1 | -9% | -27% | . | 0% | . | -4%
COc1ccc(S(=O)(=O)NCCc2csc3nc(-c4cccc(C)c4)nn23)cc1F | . | . | . | -7% | . | .
COc1ccc(NC(=O)CSc2nnnn2C2CC3C=CC2C3)cc1 (stereo not drawn) | 2% | -13% | . | -18% | . | 5%
SMILES | Rab9 promoter act | NPC1 prom act | SMN2 splice enh | FLuc counter | Luc counter | ELG1 genotox
CCCCOc1ccc(-c2ncc([N+](=O)[O-])cn2)cc1 | 3.2µM* | 4µM* | . | ? | . | ?
COC(=O)c1ccc(NC(=O)c2ccc(C)cc2)o1 | 24% | 15% | 4% | 19µM* | 1% | 2%
Nc1n[nH]c(-c2ccccc2)n1 | -3% | 3% | -5% | 1% | -5% | 1%
Cc1ccc2nc(NC(=O)c3ccc(OCC4CCCO4)cc3)sc2c1 (stereo not drawn) | ? | ? | -45% | 3µM* | 0% | -6%
Cc1ccc(NC(=O)CCN2C(=O)c3ccccc3Sc3ncccc32)cc1 | -10% | 2% | . | -4% | . | 0%
CCN(CCCNC(=O)c1nn(-c2ccc(OC)c(Cl)c2)c(=O)c2c1c1ccccc1n2C)c1cccc(C)c1 | . | . | 0% | 0% | . | .
CS(=O)(=O)C1=NSC2=NC(=O)/C(=C\c3ccc(-c4ccccc4)o3)C(=N)N21 | 5% | 4% | 5% | 12µM* | 2% | 4%
CC(C)CCn1c(=O)c2sccc2n2c(CCCC(=O)NC(C)c3ccccc3)nnc12 (stereo not drawn) | . | . | . | -2% | . | .
COc1ccc(NS(=O)(=O)c2cccc(C(=O)NNC(=O)c3cc(S(N)(=O)=O)ccc3OC)c2)cc1 | 2% | -1% | . | 0% | . | -9%
CCc1ccc(-n2nc(C)c3c(C(=O)Nc4cc(C)c(Cl)cc4OC)cc(C)nc32)cc1 | . | . | . | 5% | . | .
CN(Cc1ccccc1)C(=O)c1cn(C)c2ccc(S(=O)(=O)N3CCCC3)cc2c1=O | 4% | -14% | . | 0% | . | 0%
Cc1ccc(C(=O)NNC(=O)c2ccc(S(=O)(=O)N3CCCCC3)cc2)cc1 | . | . | . | . | . | -1%
Cc1cc(OCC(O)CN2CCCC2)cc(C)c1Cl (stereo not drawn) | -2% | 0% | . | 1% | . | -2%
CCOC(=O)c1ccc2nc(C)c3c(c2c1)OC(C)C3 (stereo not drawn) | 1% | -3% | -12% | 3% | -3% | 10%
O=C(c1ccc2c(c1)OCCO2)N(Cc1cccnc1)c1nc2c(F)cccc2s1 | . | . | . | 17µM* | . | .
COc1cc(O)oc1C=Nc1ccc(Oc2ccccc2)cc1 | ? | ? | -23% | 15µM* | -4% | 16%
O=C(COc1ccc(Cl)cc1Br)Nc1ccncc1 | 2% | ? | . | 9.5µM* | . | ?
O=C(N/N=C/C(Cl)=C/c1ccc([N+](=O)[O-])cc1)C(=O)Nc1cccc(C(=O)O)c1 | ? | ? | . | 24µM* | . | ?
CC(Nc1nc(-c2ccc3c(c2)NC(=O)CO3)cs1)c1ccccc1 (stereo not drawn) | 12% | 21% | -13% | ? | 1% | -8%
COc1cccc2sc(Nc3nc(-c4cc5ccccc5oc4=O)cs3)nc12 | -19% | -26% | -8% | ? | 0% | 6%
COc1cc(NC(=O)c2c(OC)cccc2OC)ccc1NC(=O)c1cc2ccccc2o1 | ? | ? | . | ? | . | 15µM*
O=C(Cc1ccccc1)N(Cc1cccnc1)c1nc2c(F)cccc2s1 | . | . | . | -9% | . | .
Cn1c(=N)n(CC(=O)c2ccc(Cl)c(Cl)c2)c2ccccc21 | ? | ? | . | 0.38µM* | . | ?
CCOC(=O)c1ccc(Nc2ncnc3c2cnn3C)cc1 | 3% | 2% | . | -14% | . | 11%
O=C1C2C3C=CC(C3)C2C(=O)N1c1ccc2c(c1)OCO2 (stereo not drawn) | -2% | 6% | . | -23% | 1% | -2%

Source: PubChem BioAssay
